Assay [1] addresses Lysosomal acid glucosylceramidase (Homo sapiens) (UniProt P04062). In words: Glucocerebrosidase-p2 (AID 348; in the data active means potency below about 10 µM; further: potency means the concentration at half of the fitted maximal effect). The settings on record: purified GBA, blue fluorogenic substrate, 40 min. In short, it runs like this:
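Compounds titrated from 0.6 nM upwards against 0.2 nM enzyme in pH 5.9 citric acid/KH2PO4, taurocholate, tween-20; blue fluorogenic substrate 80 uM, 40 min room temperature, stopped and read Ex 365/Em 440 for AC50.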

Assay [2] can be described thus: AP1 Signaling Pathway (AID 357). Further: on the % scale 0 is the no-effect control and ±100 the full control effect. Particulars: ME-180 AP-1-bla reporter, EGF-induced, beta-lactamase ratio, 5 h; at 7.69 µM (top of the series) unless noted. In short, it runs like this: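 First, ME-180 AP-1-bla cells were cultured overnight at 37 °C in low-serum Opti-MEM. Next, titrated compounds with EC50 EGF were incubated 5 hours. Finally, CCF4 was added for 2.5 hours and the 460/530 nm ratio recorded.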

For assay [3], the target named is Cytochrome P450 1A2 (Homo sapiens) (UniProt P05177). The experiment in a line: p450-cyp1a2 (AID 410; calls by dose curve; further: potency means the concentration at half of the fitted maximal effect;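 on activity change, negative = inhibition: -100% = full effect of reference inhibitor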). The settings on record: recombinant CYP1A2, luciferin-ME demethylation, luminescence; series mostly up to 57 µM. In short, it runs like this: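 Inhibition was calculated relative to 57 uM furafylline (full inhibition). The reaction used human CYP1A2 at 20nM with Luciferin-ME at its Km, 100uM, driven by an NADPH-regenerating system for 60 min at room temperature.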

Assay [4] is described as follows: NFAT Signaling Pathway (AID 444).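 Further: carbachol stimulus at about its EC50 of 1 µM final; on the % scale 0 is the no-effect control and ±100 the full control effect.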 The settings on record: Jurkat NFAT-bla M1, carbachol, beta-lactamase ratio, 5 h; at 7.69 µM (top of the series) unless noted. In short, it runs like this: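 Read-out: CCF4 FRET ratio (460 nm/530 nm) after 1 h RT dye loading, used for %activity and AC50 from titration series. Cells: Jurkat NFAT-β-lactamase/M1 line, treated with compound plus 1 uM carbachol for 5 h, 37 °C.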

A short description of assay [5]: Stat Signaling Pathway (AID 446).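 Further: ME-180 cervical cancer cells given 40 pM IL-6 alongside compound; SIE-controlled beta-lactamase reporter measured as 460/530 nm FRET emission ratio; on the % scale 0 is the no-effect control and ±100 the full control effect.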 The settings on record: ME-180 SIE beta-lactamase reporter, IL-6 stimulated, 5 h; at 7.69 µM (top of the series) unless noted. In short, it runs like this:
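ME-180 SIE-bla cells; overnight plating; cpd + IL-6 40 pM, 5 h, 37 C; LiveBLAzer 2.5 h RT; 460/530 nm emission ratio. Normalized to 300 pM IL-6 and 125 nM JAK inhibitor controls.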

For assay [6], the target named is Glucocorticoid receptor (Homo sapiens) (UniProt P04150). The experiment in a line: GR-EFC Redistribution (AID 451; calls by dose curve; further: potency means the concentration at half of the fitted maximal effect). Particulars: CHO-K1 GR-EFC translocation, beta-gal luminescence, 2 h. In short, it runs like this:
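Translocation of GR-ED fusion to nuclear EA restores b-gal, read by luminescence after 1 h room-temperature detection. Engineered CHO-K1 biosensor cells, 1,000/well, exposed 2 h at 37 C to titrations up to 46 uM final.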

Assay [7] has as its target Mitogen-activated protein kinase 10 (Mus musculus) (UniProt Q61831). The experiment in a line: JNK3 AlphaScreen Assay (AID 530).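 Further: kinase came from lysate of stimulated human HepG2 cells; signal reports phosphorylation of biotinylated GST-cJun 1-79 at Ser73 with 10 µM ATP; on the % scale 0 is the no-effect control and ±100 the full control effect.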 Particulars: JNK3 lysate, c-Jun phosphorylation; series mostly up to 57.1 µM. In short, it runs like this: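 Room-temperature AlphaScreen kinase assay; pre-activated HepG2 lysate as JNK3 source, biotin-GST-cJun(1-79) substrate, 10 uM ATP, compound 15 min preincubation.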
For orientation: Alpha assays give light when donor and acceptor beads are brought close together.

Assay [8] addresses 3',5'-cyclic-AMP phosphodiesterase 4B (Homo sapiens) (UniProt Q07343). The experiment in a line: qHTS Assay for Inhibitors of PDE-IV (AID 607; active means well fitted activation curve with a large enough effect in the main read-out, with a control signal flat, not every such curve was filed as active; further: % of control where 0% means no effect). Particulars: HEK293 ACTOne CNG channel cells, membrane potential fluorescence; series mostly up to 22.9 µM. In short, it runs like this: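 ACTOne HEK293 cells carry a modified cAMP-gated CNG channel and express endogenous PDE4; plated 1000 cells/well, compounds up to 22.9 uM final. Membrane-potential dye fluorescence (ex 535/em 590) was read; parental cells received 10 uM forskolin + 100 uM RO 20-1724.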
For orientation: Quantitative high-throughput screening tests each substance at several concentrations.

Assay [9] is described as follows: qHTS Assay for Lipid Storage Modulators (AID 1519; calls by dose curve). Particulars: Drosophila S3 cells, BODIPY lipid droplet/cell ratio, laser cytometry, cells loaded with oleic acid; for activity change, negative = inhibition: at 57.5 µM (top of the series). In short, it runs like this:
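Cells seeded at 5,000 per well were treated with compounds over a concentration series and loaded with oleic acid (400 uM, as added). Lipid droplet fluorescence (488 nm excitation, 500-530 nm channel) was read by laser-scanning cytometry and normalized to 20 uM Triacsin C.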

A short description of assay [10]: Primary qHTS for small molecule stabilizers of the endoplasmic reticulum resident proteome: Secreted ER Calcium Modulated Protein (SERCaMP) assay (AID 1508630; active means well fitted curve in the direction sought with a large enough effect; an effect the other way counts as inactive or inconclusive; further: on the % scale 0 is the no-effect control and ±100 the full control effect). The settings on record: SH-SY5Y GLuc-SERCaMP (Gaussia luciferase released on ER calcium loss) secretion, thapsigargin, luminescence; series mostly up to 38.4 µM. In short, it runs like this: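 GLuc-SERCaMP-expressing SH-SY5Y cells, pretreated 16 h with compound, are challenged with thapsigargin to empty ER calcium stores; after 4 h, coelenterazine is added directly to the medium and luminescence is imaged.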

The target in assay [11] is Glucocorticoid receptor (Homo sapiens) (UniProt P04150). The experiment in a line: GR-GFP Redistribution (AID 450;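 active means compounds whose dose series gives a full or clear partial fitted curve of increased nuclear translocation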; further: potency means the concentration at half of the fitted maximal effect). The settings on record: U2OS GR-GFP nuclear translocation, laser cytometry, 2 h.
A short description of assay [12]: qHTS Assay for Identification of Small Molecule Agonists for Hypoxia Response Element Signaling Pathway (AID 914; active means well fitted activation curve with a large enough effect in the signal ratio, with a control signal flat, not every such curve was filed as active; the % refers to the signal ratio; further: potency means the concentration at half of the fitted maximal effect). The settings on record: ME-180 (cervical carcinoma) HRE-bla reporter, beta-lactamase ratio, CoCl2, 17 h; activation: stronger effect = higher value. In short, it runs like this:
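HRE-bla ME-180 assay for agonist-like enhancement of an EC50 CoCl2 stimulus: 17 h at 37 degrees Celsius, CCF4 for 2.5 h, ratiometric 460/530 nm signal converted to %Activity and fitted to AC50.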

The target in assay [13] is Cytochrome P450 3A4 (Homo sapiens) (UniProt P08684). In words: qHTS Assay for Activators of Cytochrome P450 3A4 (AID 885; active means well fitted curve in the direction sought with a large enough effect; an effect the other way counts as inactive or inconclusive; further: nearly all actives have a fitted effect of over 65% in size). Particulars: recombinant CYP3A4, Luciferin-PPXE luminescence, 60 min; series mostly up to 57.1 µM. In short, it runs like this: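 20nM CYP3A4 + 25uM Luciferin-PPXE (=KM), 200mM KPO4; cpd 10 min RT; NADPH regen, 60 min RT; stop w/ detection buffer, 20 min; luminescence. Normalized to 57 uM ketoconazole.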

Assay [14] deals with Cytochrome P450 2C19 (Homo sapiens) (UniProt P33261). In words: qHTS Assay for Inhibitors and Substrates of Cytochrome P450 2C19 (AID 899; active means well fitted curve in the direction sought with a large enough effect; an effect the other way counts as inactive or inconclusive; further: potency means the concentration at half of the fitted maximal effect; nearly all actives have a fitted effect of over 60% in size). The settings on record: recombinant CYP2C19, luciferin-H EGE luminescence; series mostly up to 57.1 µM. In short, it runs like this:
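Luminescence readout of luciferin formed from 10uM Luciferin-H EGE (KM level) by 5 nM CYP2C19 in 50mM KPO4. 60 min NADPH-driven reaction at 37C after 10 min compound preincubation; data scaled to 57uM ketoconazole inhibition.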

Assay [15] in a line: Confirmation and Secondary Assay for Modulators of Hemoglobin Beta Chain Splicing at IVS2 654 locus (AID 910; active means well fitted curve in the direction sought with a large enough effect; an effect the other way counts as inactive or inconclusive;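 further: HeLa cells stably carrying EGFP split by mutant beta-globin IVS2-654 intron; per-well total GFP intensity by laser scanning cytometry after 2-day treatment; % of control where 0% means no effect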). The settings on record: HeLa EGFP-654 splicing reporter, GFP fluorescence, 48 h; series mostly up to 38.3 µM. In short, it runs like this:
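Readout: per-well total peak green fluorescence (488 nm ex, 500–520 nm em) from objects 5–250 µm, reflecting correct splicing of an EGFP-654 reporter. Compounds were applied for 2 days at 37 °C to overnight-plated HeLa EGFP-654 cells; controls were DMSO and 500 nM IVS2-654 PNA.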

A short description of assay [16]: Confirmation and Secondary Assay for Modulators of Hemoglobin Beta Chain Splicing at IVS2 705 locus (AID 930; active means well fitted curve in the direction sought with a large enough effect; an effect the other way counts as inactive or inconclusive;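 further: HeLa cells stably expressing the EGFP-705 splicing reporter; GFP fluorescence per well restored by corrected splicing of the IVS2-705 intron in EGFP; % of control where 0% means no effect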). Particulars: HeLa EGFP-705 splicing reporter, GFP fluorescence, 48 h; series mostly up to 38.3 µM. In short, it runs like this: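 HeLa IVS2-705 EGFP reporter cells, 500/well, compound 2 d at 37C; correct splicing yields fluorescent EGFP. Control: 500 nM antisense PNA. Read-out: total peak GFP intensity.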

The target in assay [17] is Cytochrome P450 3A4 (Homo sapiens) (UniProt P08684). In words: qHTS Assay for Inhibitors and Substrates of Cytochrome P450 3A4 (AID 884; active means well fitted curve in the direction sought with a large enough effect; an effect the other way counts as inactive or inconclusive; further: potency means the concentration at half of the fitted maximal effect; nearly all actives have a fitted effect of over 50% in size). The settings on record: recombinant CYP3A4, Luciferin-PPXE luminescence; series mostly up to 57.1 µM. In short, it runs like this:
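20 nM human CYP3A4 with 25 uM Luciferin-PPXE (at KM) in 200 mM KPO4, preincubated 10 min with compound; NADPH regeneration started a 60 min RT reaction. Luciferin detected by luminescence, normalized to 57 uM ketoconazole as full inhibition.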

Assay [18] addresses Cytochrome P450 2C9 (Homo sapiens) (UniProt P11712). The experiment in a line: qHTS Assay for Inhibitors and Substrates of Cytochrome P450 2C9 (AID 883; active means well fitted curve in the direction sought with a large enough effect; an effect the other way counts as inactive or inconclusive; further: potency means the concentration at half of the fitted maximal effect; nearly all actives have a fitted effect of over 60% in size). Particulars: recombinant CYP2C9, luciferin-H luminescence, 60 min; series mostly up to 57.1 µM. In short, it runs like this: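 Luminescent read-out of deoxyluciferin hydroxylation, normalized to 57uM sulphaphenazole (AC100). Reaction: 10nM enzyme, 100uM Luciferin-H (equal to KM), 25mM KPO4, 10 min compound preincubation, then 60 min with NADPH regeneration, both at 37C.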

[19] abbreviates: measured here: cell count channel max response.
Setting [20] is: measured here: lipid channel max response.

Records with an inconclusive call do not appear. Active and inactive are the calls of the source. Unless noted, the call rests on the fitted dose curve; in most records, active means well fitted curve in either direction with a large enough effect (not every such curve was filed as active); inconclusive means small, poorly fitted or top-dose-only effect, or another doubt; inactive means flat fitted curve, though single readings scatter. Bounds are passed on as bounds.

Cytochrome P450 3A4 (Homo sapiens), sequence (P08684 whole entry, looked up): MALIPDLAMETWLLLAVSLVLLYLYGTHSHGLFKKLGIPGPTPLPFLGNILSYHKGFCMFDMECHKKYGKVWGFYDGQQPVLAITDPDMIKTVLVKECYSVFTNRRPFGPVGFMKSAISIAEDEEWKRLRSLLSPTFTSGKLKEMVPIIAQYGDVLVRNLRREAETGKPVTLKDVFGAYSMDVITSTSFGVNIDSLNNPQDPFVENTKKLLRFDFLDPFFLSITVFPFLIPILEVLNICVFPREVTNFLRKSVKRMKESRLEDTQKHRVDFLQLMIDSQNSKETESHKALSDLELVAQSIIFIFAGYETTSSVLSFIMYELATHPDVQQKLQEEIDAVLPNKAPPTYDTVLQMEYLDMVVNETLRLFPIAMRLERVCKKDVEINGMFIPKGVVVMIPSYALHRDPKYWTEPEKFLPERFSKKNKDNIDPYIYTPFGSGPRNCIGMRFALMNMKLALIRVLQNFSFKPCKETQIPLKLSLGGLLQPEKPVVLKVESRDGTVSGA
3',5'-cyclic-AMP phosphodiesterase 4B (Homo sapiens), sequence (Q07343 whole entry, looked up): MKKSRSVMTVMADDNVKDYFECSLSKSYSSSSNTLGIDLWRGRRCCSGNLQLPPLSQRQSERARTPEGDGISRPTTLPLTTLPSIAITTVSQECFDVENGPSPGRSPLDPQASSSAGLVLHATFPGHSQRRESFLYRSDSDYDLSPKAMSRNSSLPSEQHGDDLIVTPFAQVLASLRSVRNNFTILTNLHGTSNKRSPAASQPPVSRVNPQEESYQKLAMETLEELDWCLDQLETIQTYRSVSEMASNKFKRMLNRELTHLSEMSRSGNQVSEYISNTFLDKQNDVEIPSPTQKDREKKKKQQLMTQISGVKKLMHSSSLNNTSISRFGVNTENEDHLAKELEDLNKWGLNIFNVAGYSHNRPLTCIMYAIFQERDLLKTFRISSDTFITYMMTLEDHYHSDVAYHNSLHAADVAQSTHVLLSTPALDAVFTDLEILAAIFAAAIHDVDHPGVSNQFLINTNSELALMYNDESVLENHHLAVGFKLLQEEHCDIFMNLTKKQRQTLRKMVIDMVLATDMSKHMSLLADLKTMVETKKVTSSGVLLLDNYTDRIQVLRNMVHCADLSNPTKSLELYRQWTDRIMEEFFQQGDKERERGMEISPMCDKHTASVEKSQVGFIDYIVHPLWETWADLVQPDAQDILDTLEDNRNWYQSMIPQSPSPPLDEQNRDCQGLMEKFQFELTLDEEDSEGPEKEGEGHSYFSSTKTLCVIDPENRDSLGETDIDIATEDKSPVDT
Lysosomal acid glucosylceramidase (Homo sapiens), sequence (P04062 whole entry, looked up): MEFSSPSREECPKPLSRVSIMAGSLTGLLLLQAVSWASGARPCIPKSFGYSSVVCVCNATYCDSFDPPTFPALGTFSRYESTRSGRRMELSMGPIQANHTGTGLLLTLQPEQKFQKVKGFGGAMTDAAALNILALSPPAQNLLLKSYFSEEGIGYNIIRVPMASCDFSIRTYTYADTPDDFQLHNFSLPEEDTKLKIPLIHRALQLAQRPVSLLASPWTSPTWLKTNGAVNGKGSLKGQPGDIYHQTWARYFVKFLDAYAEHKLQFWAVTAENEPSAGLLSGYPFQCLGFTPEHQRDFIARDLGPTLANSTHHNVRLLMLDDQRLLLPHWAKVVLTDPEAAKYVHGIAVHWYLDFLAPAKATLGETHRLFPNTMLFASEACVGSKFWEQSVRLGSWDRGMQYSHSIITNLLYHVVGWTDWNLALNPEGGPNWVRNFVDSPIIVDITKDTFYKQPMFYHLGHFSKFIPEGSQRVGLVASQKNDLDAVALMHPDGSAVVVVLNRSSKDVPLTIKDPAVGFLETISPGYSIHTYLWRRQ
Glucocorticoid receptor (Homo sapiens), sequence (P04150 whole entry, looked up, the tested form may be a part): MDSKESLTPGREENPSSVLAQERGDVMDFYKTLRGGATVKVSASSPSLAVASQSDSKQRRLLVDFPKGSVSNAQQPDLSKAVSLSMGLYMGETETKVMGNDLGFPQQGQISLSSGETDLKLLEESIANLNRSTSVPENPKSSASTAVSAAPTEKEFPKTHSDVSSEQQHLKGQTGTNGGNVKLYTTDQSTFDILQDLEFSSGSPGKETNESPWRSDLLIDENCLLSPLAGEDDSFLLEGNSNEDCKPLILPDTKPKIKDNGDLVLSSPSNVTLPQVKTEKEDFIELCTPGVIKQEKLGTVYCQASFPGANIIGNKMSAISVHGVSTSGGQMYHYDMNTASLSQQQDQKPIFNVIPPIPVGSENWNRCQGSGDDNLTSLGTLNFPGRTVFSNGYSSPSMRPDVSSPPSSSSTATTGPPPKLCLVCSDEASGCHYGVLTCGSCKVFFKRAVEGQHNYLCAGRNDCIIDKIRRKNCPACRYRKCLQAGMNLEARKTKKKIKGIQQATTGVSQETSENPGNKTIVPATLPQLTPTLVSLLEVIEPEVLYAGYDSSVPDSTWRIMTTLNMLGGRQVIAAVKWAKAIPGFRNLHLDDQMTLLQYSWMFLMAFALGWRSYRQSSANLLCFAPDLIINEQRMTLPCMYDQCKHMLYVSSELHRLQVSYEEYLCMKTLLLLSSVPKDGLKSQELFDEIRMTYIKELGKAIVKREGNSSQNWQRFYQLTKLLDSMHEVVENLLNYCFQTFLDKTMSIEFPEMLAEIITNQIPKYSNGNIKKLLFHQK
Cytochrome P450 1A2 (Homo sapiens), sequence (P05177 whole entry, looked up): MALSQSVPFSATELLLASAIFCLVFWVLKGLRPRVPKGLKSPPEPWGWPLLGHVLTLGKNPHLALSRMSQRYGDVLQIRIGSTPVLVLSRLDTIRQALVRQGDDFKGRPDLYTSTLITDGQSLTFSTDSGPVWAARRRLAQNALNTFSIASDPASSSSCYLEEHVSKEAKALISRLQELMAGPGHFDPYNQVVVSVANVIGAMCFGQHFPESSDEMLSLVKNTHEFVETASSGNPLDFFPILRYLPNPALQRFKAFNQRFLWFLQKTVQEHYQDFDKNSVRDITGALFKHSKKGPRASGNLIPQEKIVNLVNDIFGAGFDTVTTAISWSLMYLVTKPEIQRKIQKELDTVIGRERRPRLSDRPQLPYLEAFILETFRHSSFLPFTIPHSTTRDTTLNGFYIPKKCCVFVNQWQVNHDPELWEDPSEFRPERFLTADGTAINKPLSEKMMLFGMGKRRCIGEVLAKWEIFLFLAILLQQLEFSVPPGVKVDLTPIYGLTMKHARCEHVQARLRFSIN
Cytochrome P450 2C19 (Homo sapiens), sequence (P33261 whole entry, looked up): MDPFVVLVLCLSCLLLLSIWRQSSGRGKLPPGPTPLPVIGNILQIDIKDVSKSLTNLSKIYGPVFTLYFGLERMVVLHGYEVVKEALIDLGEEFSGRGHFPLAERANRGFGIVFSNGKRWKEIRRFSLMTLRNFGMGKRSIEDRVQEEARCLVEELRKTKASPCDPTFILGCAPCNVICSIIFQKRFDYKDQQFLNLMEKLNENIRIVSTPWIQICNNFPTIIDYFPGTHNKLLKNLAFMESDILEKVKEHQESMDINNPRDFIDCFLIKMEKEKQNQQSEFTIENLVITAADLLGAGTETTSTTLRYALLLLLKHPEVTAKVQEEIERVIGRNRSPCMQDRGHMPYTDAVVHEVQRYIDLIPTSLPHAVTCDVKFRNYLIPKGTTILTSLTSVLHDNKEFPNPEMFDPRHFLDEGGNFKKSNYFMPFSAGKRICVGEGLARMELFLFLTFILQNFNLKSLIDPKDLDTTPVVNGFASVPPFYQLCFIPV
Cytochrome P450 2C9 (Homo sapiens), sequence (P11712 whole entry, looked up): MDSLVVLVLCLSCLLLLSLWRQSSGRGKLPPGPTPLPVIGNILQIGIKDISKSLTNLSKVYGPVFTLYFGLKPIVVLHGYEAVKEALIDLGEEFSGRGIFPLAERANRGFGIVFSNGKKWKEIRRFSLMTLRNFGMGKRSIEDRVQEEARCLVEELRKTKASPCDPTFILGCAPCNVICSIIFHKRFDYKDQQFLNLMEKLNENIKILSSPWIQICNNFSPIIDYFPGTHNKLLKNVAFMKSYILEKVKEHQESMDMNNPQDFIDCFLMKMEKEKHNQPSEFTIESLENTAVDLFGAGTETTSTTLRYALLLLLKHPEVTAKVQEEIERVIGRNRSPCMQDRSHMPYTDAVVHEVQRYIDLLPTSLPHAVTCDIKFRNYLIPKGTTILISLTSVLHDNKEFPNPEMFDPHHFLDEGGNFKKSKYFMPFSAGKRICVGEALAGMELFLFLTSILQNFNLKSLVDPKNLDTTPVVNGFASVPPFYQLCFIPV

With `COC(=O)N1CCC2(CC1)CN(C(=O)Nc1cccc(C#N)c1)C2`, the Potency in assay [1] was > 11.4 µM (inactive); in [6], > 46 µM (inactive). Also, the activity change, negative = inhibition in assay [2] was 2.52% (inactive); in assay [4] it was 6.57% (inactive); in assay [9], 4.73% (inactive). Further, the Potency entry in assay [3], in assay [8] and in [10] was “inactive” throughout. For the same compound, the activity, negative = inhibition in assay [5] was -1.88% (inactive). In addition, the compound was called inactive in assay [7]. Besides, the figures for the max response in [9] (setting [19]) and in assay [9] (setting [20]) were -0.334% and 8.67%, respectively.
Regarding `COc1ncc2nc(-c3cccs3)c(=O)n(-c3ccccc3)c2n1`, the Potency in assay [1] was > 11.4 µM (inactive); in [3], 2 µM (active); in assay [11] it was > 9.22 µM (inactive); in assay [6] it was > 46 µM (inactive); in [12], 3.16 µM (active). The activity change, negative = inhibition was -4.36% (inactive) in assay [2], -4.96% (inactive) in [4] and -3.04% (inactive) in assay [9]. Further, the activity, negative = inhibition in assay [5] is 17.5% (inactive). Also, the call in assay [7] was inactive. The Potency result in assay [8] and in [10] was “inactive” in each case. Also, the values for the max response in assay [9] (setting [19]) and in assay [9] (setting [20]) were -0.0529% and -2.75%, respectively.
As to `COc1cccc(-c2ccc3ncnc(NC4CCNCC4)c3c2)c1`, the Potency in [1] was > 11.4 µM (inactive); in assay [3], 20 µM (active); in assay [11] it was > 46 µM (inactive); in [6], > 46 µM (inactive); in [14], 6.31 µM (active). Also, the figures for the activity change, negative = inhibition in assay [2], in assay [4] and in assay [9] were 2.29% (inactive), 13.6% (inactive) and 7.49% (inactive), respectively. Besides, in [5], the activity, negative = inhibition is -1.25% (inactive). For the same compound, the result in [7], in assay [15] and in assay [16] was inactive. Moreover, the Potency entry in assay [8], in assay [13] and in [10] was “inactive” each time. In addition, the values for the max response in assay [9] (setting [19]) and in assay [9] (setting [20]) were -3.29% and 2.37%, respectively.
In the case of `COC(=O)N1CCC2(CC1)CN(c1cccc(-c3ccccc3)c1)C2`, the figures for the Potency in [1] and in assay [6] were > 11.4 µM (inactive) and > 46 µM (inactive), respectively. Besides, the activity change, negative = inhibition in [2] is -12.5% (inactive); in assay [4] it was -3.27% (inactive); in assay [9] it was 4.36% (inactive). Moreover, the Potency result in assay [3], in [8] and in assay [10] was “inactive” in each case. Further, in assay [5], the activity, negative = inhibition was 4.85% (inactive). The call in [7] was inactive. For the same compound, the values for the max response in [9] (setting [19]) and in assay [9] (setting [20]) were 23.2% and 29.4%, respectively.
For the compound `Cc1noc(C)c1C(=O)N1CCC[C@@]2(CCN(c3ccccc3)C2)C1`, the Potency in assay [1] is > 11.4 µM (inactive); in assay [3], 25.1 µM (active); in assay [6], > 46 µM (inactive); in assay [17] it was 5.01 µM (active). The activity change, negative = inhibition is -7.05% (inactive) in [2], -18.1% (inactive) in [4] and -2.45% (inactive) in assay [9]. For the same compound, the activity, negative = inhibition in [5] is 3.26% (inactive). Moreover, the compound was classed as inactive in [7]. Further, the Potency result in [8], in assay [13] and in assay [10] was “inactive” in each case. Further, the values for the max response in assay [9] (setting [19]) and in assay [9] (setting [20]) were 13.4% and 14.8%, respectively.
Turning to `COc1ccc(C(=O)N2CCC3(CCCN(Cc4ccncc4)C3)CC2)cc1`, the Potency in assay [1] was > 11.4 µM (inactive); in assay [6], > 46 µM (inactive); in assay [18] it was 3.16 µM (active); in [17], 7.94 µM (active). Besides, the activity change, negative = inhibition in assay [2] was -3.23% (inactive); in assay [4], -17.9% (inactive); in assay [9] it was 3.4% (inactive). In addition, the Potency result in assay [3], in [8], in assay [13] and in assay [10] was “inactive” each time. Further, the activity, negative = inhibition in assay [5] is 2.74% (inactive). In assay [7], the result was inactive. Moreover, the max response amounted to 2.99% in assay [9] (setting [19]) and 8.92% in assay [9] (setting [20]).
